Hit rate of the full screen: of about 52,000 compounds, about 4,300 (8.3%) were called active. No stated cut-off is given here; in the data, active means survival mostly below about 52% (no sharp cut-off); inactive means mostly above about 56%. Many of the other results were omitted from the sample, so actives are more common in it than they were.
System: DeltatarO mutant
Assay: S. aureus survival, RN4220 and DeltatarO strains – OD600, teichoic acid synthesis inhibitors, primary screen (AID 463173)
Conditions: S. aureus RN4220 wild type/DeltatarO growth, OD600, 18 h, stronger effect = lower value, screened at 18.75 µg/mL (by protocol)

SMILES	survival
COc1ccc(NC(=O)CCCS(=O)(=O)c2nc(-c3ccccc3OC)cc(C(F)(F)F)n2)c(OC)c1	46% (active)
COc1ccc(Nc2nc(-c3ccccc3)c3cc(Br)ccc3n2)cc1	23% (active)
CCOc1ccc(CNS(=O)(=O)c2ccc3[nH]c(=O)ccc3c2)cc1	85% (inactive)
Cc1cccc(C)c1-n1ncc(C(=O)NCCCN2CCCCC2)c1C1CCN(C(=O)OC(C)(C)C)CC1	89% (inactive)
CNC(=O)c1c(NC(=O)c2ccc(S(=O)(=O)N3CCCCC3)cc2)sc2c1CCC2	0% (active)
Clc1ccc(-c2nnn3c2nc(NCc2ccc4c(c2)OCO4)c2ccccc23)cc1	59% (inactive)
Cc1cc(N2CCN(c3cccc(C)c3C)CC2)n2cnnc2n1	99% (inactive)
Cc1nc(SC(C)C(=O)Nc2ccccc2Cl)cc(-c2ccccc2)n1 (centres undefined)	61% (inactive)
CCC1CN(C(=O)Nc2cc(Cl)c(OC)cc2OC)c2ccccc2O1 (centres undefined)	61% (inactive)
CCOc1cccc(C(=O)Nc2ccc3oc(-c4ccc(C(C)(C)C)cc4)nc3c2)c1	46% (active)
CCc1ccccc1NC(=O)Cn1nc2c3cc(F)ccc3n(Cc3cccc(C)c3)cc-2c1=O	84% (inactive)
CCOC(=O)c1c(NC(C)=O)c2c3c(sc2n1Cc1cc(C)ccc1C)CCCC3	98% (inactive)
COc1cccc(-n2c(SCC(=O)N3CCCCC3)nc3c([nH]c4ccccc43)c2=O)c1	20% (active)
CCc1ccccc1N1CC(c2nc3ccccc3n2CCCOc2ccc(Cl)cc2)CC1=O (centres undefined)	41% (active)
CCC1Oc2ccccc2N(CC(=O)NCc2ccc(C)cc2)C1=O (centres undefined)	78% (inactive)
CCOC(=O)N1N=C(C)CC1(O)c1ccccc1 (centres undefined)	90% (inactive)
CCOC(=O)COc1ccc([N+](=O)[O-])cc1-c1ccnc2cc(-c3ccc(C)cc3)nn12	76% (inactive)
CN(C)c1ccc(C(=O)Nc2c(C(=O)NC(C)(C)C)oc3ccccc23)cc1	57% (inactive)
CCOC(=O)N1CCc2c(sc(NCc3sccc3C)c2C(=O)Nc2ccccc2OCC)C1	94% (inactive)
Cc1ccc(Cl)cc1N1CCN(C(=O)CCSCc2ccccc2F)CC1	89% (inactive)
CCCCNC(=O)c1cnn2c(C)c(Cc3c(C)cc(C)cc3C)c(C)nc12	102% (inactive)
COc1ccc(-c2nc3ccc(NS(=O)(=O)c4ccccc4)cc3o2)cc1	36% (active)
COc1ccc(NC(=O)c2cnc(Nc3ccc(C)c(Cl)c3)c3ccccc23)cc1OC	51% (inactive)
CC(=O)Nc1ccc2nc(NC(=O)c3cc4ccccc4o3)sc2c1	102% (inactive)

SMILES	survival
COCCNc1c(-c2ccc(N)cc2)nc2ccc(C)cn12	65% (inactive)
CCOC(=O)c1c(C)sc(-c2c(-c3cccc(Cl)c3)[nH]c3c2c(=O)n(C)c(=O)n3C)c1O	113% (inactive)
O=C(COc1ccc(F)cc1)NCc1ccc2c(c1)CCN2C(=O)c1ccccc1	81% (inactive)
COc1cccc(Oc2nc(C)nc3c2oc2ccccc23)c1	25% (active)
CCCCN(C(=O)c1cccc(S(=O)(=O)N2CCCCC2)c1)C1CCS(=O)(=O)C1 (centres undefined)	117% (inactive)
CCN(CC)c1ccc(C=C2C(=O)c3ccccc3C2=O)c(O)c1	74% (inactive)
O=C(Nc1cccc(Cl)c1Cl)c1ccc2c(c1)N(Cc1cccc(Cl)c1)C(=O)c1ccccc1S2(=O)=O	108% (inactive)
COc1ccccc1CNC(=O)C1CCN(S(=O)(=O)c2c(C)noc2/C=C/c2c(C)cc(C)cc2C)CC1	79% (inactive)
CCOC(=O)C1CCCN(C(=O)c2ccccc2NC(=O)c2nsc3ccccc23)C1 (centres undefined)	130% (inactive)
CCOC(=O)c1c(NC(=O)CSc2cn(CCNC(=O)c3c(F)cccc3F)c3ccccc23)sc2c1CCC2	93% (inactive)
Cc1ccc(-c2n[nH]c3c2C(c2cccc(O)c2)N(c2ccc(C(=O)O)cc2)C3=O)cc1 (centres undefined)	86% (inactive)
Cc1ccc(Cn2c(=N)n(CC(=O)c3ccccc3)c3ccccc32)cc1	65% (inactive)
CCOCCCNC(=O)c1c[nH]c2ccc(S(=O)(=O)Nc3cccc(Cl)c3C)cc2c1=O	93% (inactive)
CC(=O)N1CCC(N(Cc2ccc(C)o2)C(=O)Nc2ccc(C)cc2)CC1	96% (inactive)
Cc1cccc(Oc2nc3c(c(=O)n(C)c(=O)n3C)n2Cc2ccccc2)c1C	53% (inactive)
COc1ccc(N2CCN(C(=O)CCn3nc(C)c(S(=O)(=O)N4CCCC4)c3C)CC2)cc1	73% (inactive)
CCOc1ccc(NCc2cccn2-c2nnc(N3CCC(C(=O)NCc4cccc(OC)c4)CC3)s2)cc1	80% (inactive)
CCCCC1CCC(C(=O)N2CC(=O)Nc3ccc(Br)cc3C2c2ccc(F)cc2)CC1 (centres undefined)	55% (inactive)
O=C(Nc1ccccc1C(F)(F)F)N1CCN(c2ccc3nnc(-c4ccc(F)cc4)n3n2)CC1	58% (inactive)
Cc1ccc2c(=O)cc(C(=O)Nc3ccc(S(=O)(=O)Nc4ncccn4)cc3)oc2c1C	76% (inactive)
COc1cccc(C(=O)N2c3nc(-c4ccco4)nn3C3(CCCCC3)[C@@H]3CCCC[C@@H]32)c1	95% (inactive)
CC1=C(C(=O)Nc2ccc(Cl)cc2)C(c2cccs2)n2nc(SCc3cccc(C)c3)nc2N1 (centres undefined)	88% (inactive)
O=c1c2oc3ccccc3c2n(Cc2ccccc2F)c(=O)n1Cc1ccco1	77% (inactive)
CCC(Sc1nc2ccncc2[nH]1)C(=O)Nc1cc(C)ccc1C (centres undefined)	132% (inactive)

SMILES	survival
CCOC(=O)C1=C(C)N=C2SCCC(=O)N2C1c1ccc(OCc2ccccc2)c(OC)c1 (centres undefined)	133% (inactive)
O=S(=O)(NCc1ccco1)c1cccc(S(=O)(=O)N2CCCCC2)c1	90% (inactive)
COCCNC(=O)CCn1c(=O)[nH]c2cc(OC)c(OC)cc2c1=O	90% (inactive)
O=C1OC2(CCCC2)OC(=O)C1=CNc1ccccc1	96% (inactive)
Cc1nc(CC(=O)Nc2cc(Cl)ccc2C)cs1	45% (active)
O=C(CCSCc1ccc(Cl)cc1)NCCc1ccccc1	-5% (active)
Cc1ccc(C)c(N2CCN(C(=O)c3cc4cc5ccc(C)cc5nc4o3)CC2)c1	90% (inactive)
Fc1cccc(Cl)c1Cn1c(-c2cccs2)nc2ccccc21	21% (active)
COc1ccc(-c2nc3ccccc3o2)cc1NC(=O)C(C)Oc1ccc(Cl)cc1Cl (centres undefined)	38% (active)
CC1Cc2ccccc2N1C(=O)CSc1nnc(-c2cccc(Cl)c2)o1 (centres undefined)	34% (active)
O=C(NCc1ccco1)c1ccc2c(c1)N(Cc1ccc(Cl)cc1)C(=O)c1ccccc1S2(=O)=O	89% (inactive)
COc1cccc(CN2C(=O)C3(SCC(=O)N3c3ccc(C)c(Cl)c3)c3ccccc32)c1 (centres undefined)	52% (active)
CC(=O)Nc1ccc(NC(=O)c2cc(CN3CCCC3)on2)cc1	96% (inactive)
CCn1c(=O)n(CC2CCC(C(=O)NC(C)C)CC2)c(=O)c2sccc21 (centres undefined)	85% (inactive)
O=C(NCC1CCCO1)c1cc2ccccc2oc1=O (centres undefined)	80% (inactive)
Cc1ccc(-n2nc3ccc(NC(=O)COc4ccccc4C)cc3n2)cc1	72% (inactive)
Cc1nnc(NC(=O)CSc2nccn2Cc2ccc(Cl)cc2)s1	112% (inactive)
CCc1cccc2sc(N3CCN(C(=O)c4cc5ccccc5cc4OC)CC3)nc12	119% (inactive)
Cc1cccc(Cc2c(C)nc3nc(SCc4ccccc4Cl)nn3c2C)c1	-9% (active)
Cc1nccn1S(=O)(=O)c1c(C(C)C)cc(C(C)C)cc1C(C)C	86% (inactive)
COc1ccc(CCNCc2c(C(=O)O)c(C)n(Cc3c(F)cccc3Cl)c2C)cc1OC	121% (inactive)
Cc1ccc2ncc(S(=O)(=O)c3ccccc3)c(N3CCCCC3C)c2c1 (centres undefined)	7% (active)
Cc1cccc(-n2c(C)nc3cc(C(=O)NCCC4=CCCCC4)ccc32)c1	71% (inactive)
CCn1cc(C(=O)NCCCOC)c(=O)c2cc(S(=O)(=O)N3CCc4ccccc4C3)ccc21	92% (inactive)

SMILES	survival
Cc1cc2oc(C(=O)Nc3cccc(-c4nc5ccccc5o4)c3)c(C)c2cc1Cl	80% (inactive)
CCOC(=O)c1c(C)oc2ncnc(Nc3ccc(OC)cc3OC)c12	97% (inactive)
CCOC(=O)c1ccccc1NC(=O)CSc1ccc(-c2sc(-c3ccccc3)nc2C)nn1	34% (inactive)
O=C(/C=C/c1ccccc1)N1CCN(Cc2cc(=O)n3nc(-c4ccccc4)sc3n2)CC1	90% (inactive)
Cc1ccccc1NC(=O)Cn1cc(S(=O)(=O)N2CCCC2)c(S(=O)(=O)N2CCCC2)c1	90% (inactive)
COc1ccc(NS(=O)(=O)c2ccc3[nH]c(=O)ccc3c2)cc1OC	98% (inactive)
O=C(c1ccccc1)N1CCCCC1CCN1CCCCC1 (centres undefined)	70% (inactive)
Cc1cccc(-c2nc3nc(C)cc(N4CCN(c5ccccc5)CC4)n3n2)c1	60% (inactive)
c1ccc(CCn2nnnc2CN2CCCc3ccccc32)cc1	93% (inactive)
CCOC(=O)c1nnn(C(CC)C(=O)Nc2c(C)cccc2C)c1C(=O)OCC (centres undefined)	100% (inactive)
COc1ccc(Nc2nc3ccc(C)cc3nc2-n2nc(C)cc2C)cc1Cl	69% (inactive)
CCN(CC)C(=O)N1CCN(C(=O)N(CC)CC)CC1	79% (inactive)
Cc1cccc(N2CCN(C(=O)c3ccc(NC(=O)c4nsc5ccccc45)cc3)CC2)c1C	76% (inactive)
COc1ccc(-n2c(SCC(=O)Nc3nnc(C)s3)nc3c([nH]c4ccccc43)c2=O)cc1	83% (inactive)
O=C(Nc1ccccc1)c1cc2c(-c3ccccc3)nn(-c3ccccc3)c2s1	44% (active)
Cc1cccc(C)c1NC(=O)CCCn1c(=O)c2cccn2c2ccccc21	55% (inactive)
CCN(CC)N=Nc1ccc(S(=O)(=O)Nc2nc(C)cc(C)n2)cc1	100% (inactive)
O=C(NC1CCCCCC1)c1ccc2c(c1)sc1nc(-c3ccc(F)cc3)cn12	85% (inactive)
COc1ccc(OC)c(NC(=O)Cn2c(=O)c3cccn3c3ccccc32)c1	41% (active)
NC(=O)CN1C(=O)C(O)(CC(=O)/C=C\c2ccccc2)c2ccccc21 (centres undefined)	96% (inactive)
O=C1CCSC2(C(=O)N(Cc3ccc(F)cc3)c3ccccc32)N1c1ccccc1 (centres undefined)	78% (inactive)
CCCCOC(=O)c1ccc(NC(=O)c2cc(=O)c3ccccc3o2)cc1	57% (inactive)

Source: PubChem BioAssay AID463173 (ICCB-Longwood Screening Facility, Harvard Medical School, 2010)
